# Source: PubChem BioAssay AID504333 (National Center for Advancing Translational Sciences (NCATS), 2011)
# Hit rate of the full screen: of about 360,000 compounds, about 16,000 (4.4%) were called active. Roughly 9% stayed inconclusive and do not appear here. The sample as a whole holds a higher share of actives than the screen did. Unmarked numbers belong to inactive results. Calls come from the whole dose curve; as a rule, active = well fitted inhibition curve with a large enough effect; inconclusive = small, poorly fitted or top-dose-only effect; inactive = no such curve, though single readings can be large or run the other way.
# Target: Bromodomain adjacent to zinc finger domain protein 2B (Homo sapiens) (UniProt Q9UIF8)
# Assay: qHTS Assay for Inhibitors of BAZ2B; note: nearly all actives have a fitted effect of over 60% in size
# Settings: AlphaScreen BAZ2B-H3K14Ac peptide displacement; series mostly up to 114 µM; activity change, negative = inhibition: at the top concentration
# Source text: BAZ2B (bromodomain adjacent to zinc finger domain, 2B) belongs to a family of ubiquitously expressed bromodomain containing proteins, which biological function has not yet been elucidated. […] The interaction of BAZ2B with ISWI mediated by the BAZ1 motif has recently been described. […] The protocol is based on the AlphaScreen (PerkinElmer) displacement assay developed by NCGC [5], but uses the peptide ligand Biot-H3K14Ac, a high affinity binding partner for BAZ2B, in an AlphaScreen format. Although AlphaScreen has significant advantages with its utility in a variety of epigenetic target assays, the primary screening data provided in this deposition should be used with caution due to the prevalence of screening artifacts. The top compound concentration tested was 110uM in this assay, which increases number of actives and potential artifacts. An AlphaScreen counterscreen is highly recommended to be run against any putative actives to eliminate non-specific artifacts. Alternatively, one can use other AlphaScreen assays in PubChem to filter out promiscuous hits. Eberharter, A. et al. ACF1 improves the effectiveness of nucleosome mobilization by ISWI through PHD-histone contacts. The EMBO journal 23, 4029-4039. 2004. PMID: 15457208 [2] Jones, M.H. et al. A novel family of bromodomain genes. Genomics 63, 40-45. 2000. PMID: 10662543 [3] Yasgar, et al. Compound Management for Quantitative High-Throughput Screening. JALA. 2008 Apr;13(2):79-89. PMID: 18496600 [4] Inglese, et al. Quantitative high-throughput screening: a titration-based approach that efficiently identifies biological activities in large chemical libraries. Proc Natl Acad Sci. 1;103(31):11473-8. 2006. PMID: 16864780 [5] Quinn et al. A chemiluminescence-based method for identification of histone lysine methyltransferase inhibitors. Mol Biosyst 6(5): 782-8. 2010. PMID: 20567762 [6] Baell,Holloway. New substructure filters for removal of pan assay interference compounds (PAINS) from screening libraries and for their exclusion in bioassays. J Med Chem. 53(7):2719-40. 2010. PMID: 20131845 NIH Molecular Libraries Probe Production Network [MLPCN] NIH Chemical Genomics Center [NCGC] Structural Genomics Consortium (SGC) NIH Grant: 5U54 MH084681-02
# To each well of a 1,536w plate, 2ul of BAZ2B protein (final 50nM) and 1ul biotinylated histone peptide acetylated at Lys14 [b-H3(5-23)K14Ac] (final 50nM) were added in 1x PBS buffer, pH 7.4, containing 0.01% Tween-20, using a nanoliter dispenser. Formation of a protein-peptide complex proceeded at room temperature for 30 min. A Kalypsys pin-tool was employed to transfer 23 nL of library compound solution in DMSO to each well. Following a 30 min incubation of the protein-peptide complex with compounds at room temperature, a mixture of 40 ug/mL each streptavidin-coated donor and nickel chelate acceptor AlphaScreen beads (final 10 ug/mL) were added in a 1ul dispense for a final volume of 4ul. A brief centrifugation followed (1000rpm, 1 min) and were then incubated protected from the light for 20 min at room temperature. Plates were read on an EnVision multilabel plate reader using the 1,536 plate HTS AlphaScreen aperture (excitation time 80 ms, measurement time 240 ms).
# % is set by controls: 0 for no effect and ±100 for the full control effect; potency is the fitted concentration of half-maximal effect.
# Sequence of Bromodomain adjacent to zinc finger domain protein 2B (Homo sapiens) (Q9UIF8 whole entry, looked up, the tested form may be a part): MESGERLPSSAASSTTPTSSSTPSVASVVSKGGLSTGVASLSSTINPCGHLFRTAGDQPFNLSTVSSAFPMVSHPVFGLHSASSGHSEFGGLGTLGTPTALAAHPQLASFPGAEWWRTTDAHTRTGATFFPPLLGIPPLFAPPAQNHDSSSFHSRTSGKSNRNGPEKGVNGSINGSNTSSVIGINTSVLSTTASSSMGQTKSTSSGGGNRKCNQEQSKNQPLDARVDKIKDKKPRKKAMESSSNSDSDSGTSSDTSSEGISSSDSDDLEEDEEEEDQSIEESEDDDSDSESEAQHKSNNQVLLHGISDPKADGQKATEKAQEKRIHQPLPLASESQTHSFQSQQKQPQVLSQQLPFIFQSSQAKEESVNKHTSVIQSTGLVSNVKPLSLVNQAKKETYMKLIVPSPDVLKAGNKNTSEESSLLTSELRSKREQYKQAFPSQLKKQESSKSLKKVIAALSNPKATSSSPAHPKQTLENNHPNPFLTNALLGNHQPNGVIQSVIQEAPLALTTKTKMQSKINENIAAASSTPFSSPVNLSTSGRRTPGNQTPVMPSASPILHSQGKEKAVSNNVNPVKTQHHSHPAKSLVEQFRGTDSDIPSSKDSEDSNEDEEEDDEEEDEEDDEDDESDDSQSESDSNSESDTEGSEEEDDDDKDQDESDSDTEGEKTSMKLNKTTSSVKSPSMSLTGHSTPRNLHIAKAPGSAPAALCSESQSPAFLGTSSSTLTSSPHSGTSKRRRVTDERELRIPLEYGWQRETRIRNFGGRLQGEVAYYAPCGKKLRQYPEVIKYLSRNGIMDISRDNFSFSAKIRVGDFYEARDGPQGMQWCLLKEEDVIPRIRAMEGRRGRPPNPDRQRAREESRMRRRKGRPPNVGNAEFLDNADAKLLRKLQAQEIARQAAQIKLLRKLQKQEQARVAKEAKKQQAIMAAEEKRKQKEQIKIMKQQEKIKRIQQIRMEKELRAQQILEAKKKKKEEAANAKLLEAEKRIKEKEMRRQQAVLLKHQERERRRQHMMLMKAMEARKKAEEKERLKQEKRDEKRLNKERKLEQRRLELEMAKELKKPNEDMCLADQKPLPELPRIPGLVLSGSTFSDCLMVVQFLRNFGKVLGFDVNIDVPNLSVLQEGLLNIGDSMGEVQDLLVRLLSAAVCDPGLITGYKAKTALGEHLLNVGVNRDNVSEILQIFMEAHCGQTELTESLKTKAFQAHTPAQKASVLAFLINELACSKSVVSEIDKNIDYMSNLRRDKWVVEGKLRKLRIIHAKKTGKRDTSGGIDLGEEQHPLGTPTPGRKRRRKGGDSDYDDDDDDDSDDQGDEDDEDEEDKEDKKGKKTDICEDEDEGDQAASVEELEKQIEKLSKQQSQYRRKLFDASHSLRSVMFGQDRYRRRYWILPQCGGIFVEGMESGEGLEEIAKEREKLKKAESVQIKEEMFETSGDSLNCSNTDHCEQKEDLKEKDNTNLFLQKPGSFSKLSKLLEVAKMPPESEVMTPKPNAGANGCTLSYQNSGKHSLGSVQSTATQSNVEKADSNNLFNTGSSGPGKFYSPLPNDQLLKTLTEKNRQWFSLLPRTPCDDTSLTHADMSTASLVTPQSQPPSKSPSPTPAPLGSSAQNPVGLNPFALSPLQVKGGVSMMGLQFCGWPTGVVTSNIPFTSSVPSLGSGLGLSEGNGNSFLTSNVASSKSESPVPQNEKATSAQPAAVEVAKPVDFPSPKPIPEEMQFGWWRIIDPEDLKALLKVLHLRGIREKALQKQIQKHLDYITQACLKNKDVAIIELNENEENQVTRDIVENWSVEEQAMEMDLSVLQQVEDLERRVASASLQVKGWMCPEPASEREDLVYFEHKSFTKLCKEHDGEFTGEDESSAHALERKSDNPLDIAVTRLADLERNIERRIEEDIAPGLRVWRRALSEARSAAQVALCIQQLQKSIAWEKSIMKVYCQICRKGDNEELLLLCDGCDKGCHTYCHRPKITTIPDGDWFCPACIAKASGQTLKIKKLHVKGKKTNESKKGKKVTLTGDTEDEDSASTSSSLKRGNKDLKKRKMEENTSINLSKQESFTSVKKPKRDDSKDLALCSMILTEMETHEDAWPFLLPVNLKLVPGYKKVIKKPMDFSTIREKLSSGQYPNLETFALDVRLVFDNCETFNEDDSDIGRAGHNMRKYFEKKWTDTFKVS
Compound,Potency,"activity change, negative = inhibition"
CCCCn1c(O)c(C(CC)=NCc2ccco2)c(=O)[nH]c1=O,–,-3.38%
Fc1ccc(N2CCN(Cc3ccc4c(c3)OCO4)CC2)cc1,56.2 µM (active),–
CNC(=O)O/N=C(\N)Cc1csc2ccc(Cl)cc12,–,-13.2%
CCC(=NCCc1ccccc1)c1c(O)n(C2CCCCC2)c(=O)[nH]c1=O,–,-21.4%
C[C@]12CC[C@H](O)C[C@H]1CC[C@@H]1C2CC[C@]2(C)[C@@H](C3=CC(=O)OC3)[C@@H](O)C[C@]12O (stereo not given in full),–,4.14%
C[C@@H]1CC[C@@]2(OC1)O[C@H]1C[C@H]3[C@@H]4CC=C5C[C@@H](O)[C@H](O)C[C@]5(C)C4CC[C@]3(C)[C@H]1[C@@H]2C (stereo not given in full),–,19.8%
CCCCCn1c(=O)c(C(=O)NCc2ccccc2)c(O)c2ccccc21,–,55.7%
CCOc1cccc(=NC2CCCCC2)c2c(C)[nH]c(C)c12,–,19.2%
CN1C2C=C(N(C(=O)c3ccc(Cl)cc3)c3ccccc3)CC1CC2 (stereo not given),–,-15.3%
COC(=O)C1=C(c2ccc(Cl)c(C(F)(F)F)c2)C[C@@H]2CC[C@H]1N2C(=O)NC1CC1,–,12.5%
O=C(Cc1ccccc1[N+](=O)[O-])N1CCN(Cc2ccc3c(c2)OCO3)CC1,–,-28.5%
CCN(CC)c1ccc([N+](=O)[O-])c2cccnc12,28.2 µM (active),–
CCOC(=O)C1(Cc2ccc(Cl)cc2)CCN(C(C)CCn2cccn2)CC1 (stereo not given),–,-9.31%
O=C(O)c1ccccc1NC(=O)C1C2CCC(O2)C1C(=O)O (stereo not given),–,0.502%
CCOC(=O)c1c(C)c(C(=O)N2CCC3(CC2)OCCO3)c(C)n1CC,–,9.98%
C=CCN1C(=O)NC(=O)/C(=C/c2ccc(OCC(=O)Nc3ccc(C)cc3)cc2)C1=O,50.1 µM (active),–
CN1CCc2cc3c(cc2[C@H]1[C@@H]1OC(=O)c2c1ccc1c2OCO1)OCO3,–,6.42%
COc1ccc(CNCCc2ccc3c(c2)OCO3)c(OC)c1OC,50.1 µM (active),–
CNC(=O)O/N=C(\N)Cc1csc2ccccc12,–,-3.28%
COC(=O)C1=C(c2ccc3ccccc3c2)C[C@@H]2CC[C@H]1N2C(=O)NCCO,–,-6.21%
O=C1N=c2ccccc2=C/C1=C\c1c(O)[nH]c(=S)[nH]c1=O,–,5.91%
CCCCC(=O)N/N=C/c1c(O)n(CC)c(=S)n(CC)c1=O,–,18.8%
CCC(=NCc1ccco1)c1c(O)n(Cc2ccccc2)c(=O)[nH]c1=O,50.1 µM (active),–
COc1cccc(C(=O)N2C[C@H]3C[C@@H](C2)c2cccc(=O)n2C3)c1,–,-20.1%
CC(C)c1ccc(O)c(CN2CCN(c3ccccc3)CC2)c1,–,-3.99%

Compound,Potency,"activity change, negative = inhibition"
CCCCC(=O)N/N=C/c1c(O)n(-c2ccccc2)c(=O)[nH]c1=O,50.1 µM (active),–
O=C(N/N=C/c1c(O)n(Cc2ccccc2)c(=O)[nH]c1=O)c1ccccc1,50.1 µM (active),–
CCN(CC)C(=O)Oc1ccc(NC(=O)N2CCOCC2)cc1,–,14.1%
Cc1nn(-c2ccccc2)c(C)c1NC(=O)COC(=O)Cc1ccccc1,–,-2.34%
CN(C)S(=O)(=O)c1cc(C(=O)N2CCC(C(=O)O)(c3ccccc3)CC2)ccc1Cl,–,3.5%
O=C(O)COc1ccccc1/C=C1\C(=O)NC(=O)N(CCC2=CCCCC2)C1=O,–,-19.3%
Cc1c(Oc2cc(NN3CCCCC3)c([N+](=O)[O-])cc2[N+](=O)[O-])cccc1[N+](=O)[O-],–,0.574%
O=c1[nH]c(=O)n(CCc2ccccc2)c(O)c1/C=N/N1CCOCC1,–,1.1%
Cc1cc(C(=O)OCC(=O)Nc2c(F)cccc2F)c(C)n1C1CC1,–,10.6%
CCc1ccc(OCC(=O)N2CCN(CC(=O)Nc3ccccc3Cl)CC2)cc1,–,10.2%
CCCCC(=O)N/N=C/c1c(O)n(CCC2=CCCCC2)c(=O)[nH]c1=O,79.4 µM (active),–
C=CCN(CC=C)C(=O)Nc1ccc(OCC)cc1,–,-21.3%
CC(Cc1ccccc1)NCCC(c1ccccc1)c1ccccc1 (stereo not given),–,12.5%
COC(=O)C1=C(c2cccc(OCc3ccccc3)c2)C[C@@H]2CC[C@H]1N2C(=O)NNCc1ccccc1,–,-1.25%
Cc1ccc(C(C)C)c(OCC(=O)N2CCN(CC(=O)N3CCOCC3)CC2)c1,–,7.63%
Cc1cccc(NC(=O)N2CC3CC(C2)c2cccc(=O)n2C3)c1 (stereo not given),–,-1.2%
CCC1(C)CC(CCNCc2ccc(N(C)C)cc2)(c2ccc(F)cc2)CCO1 (stereo not given),35.5 µM (active),–
COC(=O)C1=C(c2ccc(Cl)c(C(F)(F)F)c2)C[C@@H]2CC[C@H]1N2C(=O)NC(C)C,–,8.23%
O=c1[nH]c(O)c(C=Nc2cc(F)cc(F)c2)c(=O)[nH]1,–,7.43%
C/C(CCc1c[nH]c2ccccc12)=N\O,–,-0.449%
COC(=O)C1=C(c2cccc(OCc3ccccc3)c2)C[C@@H]2CC[C@H]1N2C(=O)NCc1ccc(Br)cc1,–,2.73%
O=C1NC(=O)N(Cc2ccco2)C(=O)/C1=C\c1cccn1CCOc1ccccc1,28.2 µM (active),–
COC(=O)C1=C(c2c(C)noc2C)C[C@@H]2CC[C@H]1N2C(=O)NCc1ccc2c(c1)OCO2,–,-0.66%
COc1ccc(N2C(=O)/C(=C/c3ccco3)C(=O)NC2=S)cc1,3.55 µM (active),–
Cc1cccc(-n2c(O)c(C=NC34CN5CN(CN(C5)C3)C4)c(=O)[nH]c2=O)c1,–,-4.42%

Compound,Potency,"activity change, negative = inhibition"
CC(=O)Nc1ccc(C(=O)C(Cc2ccccc2)N(C)C)cc1 (stereo not given),–,-24%
O=C(CCC(=O)N1C[C@H]2C[C@@H](C1)c1cccc(=O)n1C2)NCc1ccccc1C(F)(F)F,–,9.68%
CC(C)c1c(CN(C)C(C)Cc2ccccc2)n(C)n(-c2ccccc2)c1=O (stereo not given),–,8.31%
COc1cccc(N2C(=O)NC(=O)/C(=C\c3ccc([N+](=O)[O-])s3)C2=O)c1,31.6 µM (active),–
O=C(c1ccccc1[N+](=O)[O-])N1CCC2(CC1)OCCO2,–,-1.71%
CN(C)C(=O)Oc1ccc2c(c1)O/C(=C\c1ccccc1)C2=O,–,-32.8%
COc1cccc(OC)c1C(=O)NC(=S)N1C[C@H]2C[C@H](C1)c1cccc(=O)n1C2,–,-5.95%
COc1cc(Cn2c(N)c(C(=O)NCc3ccco3)c3nc4ccccc4nc32)cc(OC)c1OC,–,-13.2%
c1ccc(CCNC2CCCCCC2)cc1,70.8 µM (active),–
CCc1nc2ccccc2c(=O)n1-c1cccc(OC)c1,–,24.6%
O=C(COc1ccc2ccccc2c1)N1CCN(Cc2ccncc2)CC1,–,53.5%
Cc1cccc(Cn2cccc(C(=O)Nc3ccc4c(c3)OCCO4)c2=O)c1,–,-2.38%
CN(C)CC1CCCCC1=O (stereo not given),–,-2.32%
CN1CCN(Cc2ccc(OC(F)(F)F)cc2)CC1,56.2 µM (active),–
Cc1cccc(N2C(=O)NC(=O)/C(=C\c3cnn(-c4ccccc4)c3)C2=O)c1,–,-4.33% [at 57.1 µM]
COc1ccc(N=Cc2c(O)n(C)c(=O)[nH]c2=O)cc1,–,0.618%
O=C(Cn1c(=O)n(CC2CS2)c2ccccc21)N1CCCCC1 (stereo not given),–,8.82%
COc1ccccc1CN1CCN(C(=O)Cc2ccccc2)CC1,50.1 µM (active),–
O=c1[nH]c(CN2CC=C(c3ccccc3)CC2)nc2scc(-c3cccs3)c12,–,-8.66%
c1cc2c(cc1[C@H]1OC[C@H]3[C@@H]1CO[C@@H]3c1ccc3c(c1)OCO3)OCO2,–,2.2%
COC(=O)C1=C(c2ccc(F)cc2OCc2ccccc2)C[C@@H]2CC[C@H]1N2C(=O)NCc1ccc(C(C)(C)C)cc1,–,-29.9%
CC(C)c1ccc(OCC(=O)N2CCCN(C)CC2)cc1,–,2.95%
C=CCN1C(=O)C2(C(C(=O)OCC)=C(N)Oc3c2c(=O)oc2ccccc32)c2ccccc21 (stereo not given),–,1.37%
Cc1cc(C=C2C(=O)NC(=O)NC2=O)c(C)n1-c1ccncc1,–,-23.5%
Cc1ccc2c(c1)=C/C(=C\c1c(O)[nH]c(=O)[nH]c1=O)C(=O)N=2,–,-11.9%

Compound,Potency,"activity change, negative = inhibition"
CN(C)c1ccc(/C=C2\CC3C4CC=C5CC(O)CCC5(C)C4CCC3(C)C2=O)cc1 (stereo not given),–,-29.5%
CCOP(=S)(OCC)C(O)CCCCCn1c(=O)c(F)cn(C2CCCO2)c1=O (stereo not given),–,2.17%
c1cncc(CNCCc2c[nH]c3ccccc23)c1,–,-22%
O=C1NC(=O)N(CCc2ccc(F)cc2)C(=O)/C1=C/C=C/c1ccccc1,–,7.59%
O=C(NC(=S)N1C[C@H]2C[C@H](C1)c1cccc(=O)n1C2)c1ccc(F)cc1,–,-11.4%
COc1ccc(C(=O)C2CN(C)CC2C(=O)c2ccc(OC)cc2)cc1 (stereo not given),–,2.95%
Cc1cc(/C=C2/C(=O)NC(=O)N(Cc3ccco3)C2=O)c(C)n1-c1ccc(C(=O)O)cc1,56.2 µM (active),–
Cc1ccc(S(=O)(=O)N(C)c2ccc(C(=O)NCC3(N(C)C)CCCCC3)cc2)cc1,–,-7.55%
COC(=O)C1=C(c2ccc(C(C)=O)cc2)C[C@@H]2CC[C@H]1N2C(=O)NCCNC(C)=O,–,3.05%
CN(C)C(=O)Oc1ccc(OCc2cccc[n+]2C)cc1,–,-2.06%
O=C1NC(=O)C(C/C=C/c2ccccc2)C(=O)N1,–,-5.78%
COc1ccccc1OC(=O)c1ccc(C)c(S(=O)(=O)N2CCOCC2)c1,–,-19.5%
CC/C(=N\NC(=O)c1ccccc1O)c1c(O)n(Cc2ccccc2)c(=O)[nH]c1=O,–,3.69%
O=C(Nc1ccc(Cl)cc1C(=O)c1ccccc1)c1cc(Cl)cc(Cl)c1,–,-6.39%
CC(C)n1c(=O)c(C=Nc2ccc(Br)cc2)c(O)n(Cc2ccco2)c1=O,–,3.28%
O=[N+]([O-])c1ccc(C2C3C(c4ccccc4)=NC4(CCCCC4)N32)cc1 (stereo not given),–,-6.5%
COc1ccc(C2N3CC(C)(C)CN23)cc1 (stereo not given),–,-14.1%
COc1ccc(CN2C(=O)NC(=O)/C(=C\c3ccc(OC)c(OC)c3OC)C2=O)cc1,–,-35.5%
Cn1cc(C(=O)OCC(=O)N2CCCC2)c2ccccc21,–,-1.93%
O=C(C1CCN(CC2CCCCC2)CC1)N1CCCC1,70.8 µM (active),–
COc1ccc(CN2CCN(c3ccccc3F)CC2)c(OC)c1,50.1 µM (active),–
CCCCn1c(=O)c(C(=O)Nc2ccccc2Cl)c(O)c2ccccc21,–,9.08%
O=C(O)CCn1cc(C=C2C(=O)NC(=S)NC2=O)c(-c2cccc(Br)c2)n1,79.4 µM (active),–
COc1ccc(CNCCc2c[nH]c3ccccc23)cc1OC,50.1 µM (active),–
O=c1[nH]c(=O)n(Cc2ccccc2)c(O)c1/C=N/Nc1c(F)c(F)c(F)c(F)c1F,–,-2.27%
